Sampled rows, rich in hits. Any-hit rate of the full collection: about 3.3%.
LmPK inh: blocks Leishmania mexicana pyruvate kinase activity; Q27686; purified LmPK, Kinase-Glo ATP luminescence, 1 h; Potency, µM (top dose mostly 57.5 µM), inactives show at the highest dose activity change, negative = inhibition, usual class: inhibitors; hit rate 0.37% among 290,000; also: % is scaled to controls: 0 for no effect and ±100 for the full control effect
Target sequence (Q27686 whole entry, looked up): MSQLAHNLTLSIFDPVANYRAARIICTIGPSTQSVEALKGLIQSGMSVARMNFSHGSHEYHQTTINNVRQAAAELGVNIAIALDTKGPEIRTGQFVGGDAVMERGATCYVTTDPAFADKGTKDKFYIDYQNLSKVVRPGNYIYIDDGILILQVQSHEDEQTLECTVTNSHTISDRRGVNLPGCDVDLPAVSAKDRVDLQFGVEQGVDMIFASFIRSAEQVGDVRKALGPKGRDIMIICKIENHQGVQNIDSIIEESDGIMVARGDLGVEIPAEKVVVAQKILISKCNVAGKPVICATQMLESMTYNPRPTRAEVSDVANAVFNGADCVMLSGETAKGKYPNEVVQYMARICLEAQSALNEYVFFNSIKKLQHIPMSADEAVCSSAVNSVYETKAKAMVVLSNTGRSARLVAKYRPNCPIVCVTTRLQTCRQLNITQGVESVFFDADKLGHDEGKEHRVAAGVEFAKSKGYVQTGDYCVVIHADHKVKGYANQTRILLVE
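Kinase-Glo luminescence read after 1 h RT reaction of 0.1 nM LmPK with 0.5 mM PEP and 0.1 mM ADP. Activity scaled between uninhibited and enzyme-free controls.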
NS1 inh: blocks influenza NS1 protein function | Potency, µM (doses to about 46.1 µM), inactives show at the highest dose activity, positive = more growth | hit rate 0.4% among 270,000 | AID 2326; calls by dose curve; also: actives are rising curves; nearly all actives have a fitted effect of over 50% in size
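A cell-based growth assay was used: compounds that relieve NS1-induced slow growth of budding yeast raise OD600. Assay medium was yeast nitrogen base with ammonium sulphate and -URA supplement, pH 6.0, with 2% galactose.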
Sm TGR inh: inhibitors of Schistosoma mansoni thioredoxin glutathione reductase. purified TGR, DTNB reduction, TNB absorbance 405 nm. Potency, µM (highest dose often 114 µM), inactives show at the highest dose activity change, negative = inhibition, actives largely listed as inhibitors. hit rate 3% among 360,000. AID 485364; also: % is scaled to controls: 0 for no effect and ±100 for the full control effect; nearly all actives have a fitted effect of over 60% in size
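Kinetic colorimetric format: TGR-catalysed, NADPH-driven DTNB reduction monitored via TNB absorbance. Enzyme dispensed at 20 nM; compound exposure 15 min at room temperature before reaction start.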
Tb PYK inh: inhibitors of Trypanosoma brucei pyruvate kinase; Q57TT1; AID 624173; Potency, µM (doses to about 76.8 µM), inactives show at the top dose activity, negative = inhibition, usual class: inhibitors; TbPYK enzyme, Kinase-Glo Plus ATP luminescence, 45 min; hit rate 0.12% among 410,000; also: % is scaled to controls: 0 for no effect and ±100 for the full control effect; nearly all actives have a fitted effect of over 50% in size
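Readout: single end-point luminescence (Kinase-Glo Plus, 10 min). Reaction conditions were TbPYK/substrate plus 130 uM ADP, 45 min at RT, pH 7.2 TEA buffer. No-enzyme wells served as controls, and data were normalized before concentration-response fitting.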
SARS PLP yeast: inhibitors of SARS-CoV papain-like protease in yeast. S. cerevisiae expressing SARS-CoV PLpro, growth rescue. Potency, µM (top dose mostly 32.9 µM), without a hit: at the top dose activity, positive = growth rescue, actives largely listed as activators. hit rate 0.19% among 330,000. AID 485353; calls by dose curve; also: 0% is about no effect; nearly all actives have a fitted effect of over 55% in size
RE007 growth inh: less growth of the S. pombe RE007 Vpr strain | Potency, µM (titrated, usually from 92.2 µM), inactives show at the top dose activity change, negative = less growth, most hits filed as inhibitors | hit rate 0.21% among 360,000 | S. pombe RE007 Vpr strain, BacTiter-Glo ATP luminescence, 24 h | AID 651644; active = well fitted falling curve with a large enough effect; inconclusive = small, poorly fitted or top-dose-only effect; inactive = no such curve, though single readings can be large or run the other way; also: % is scaled to controls: 0 for no effect and ±100 for the full control effect; nearly all actives have a fitted effect of over 50% in size
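Fission yeast RE007 carrying one integrated HIV-1 vpr copy, seeded at OD 0.01 in PMG+AL medium with 23 nL pinned compound. Grown 24 h at 30 degrees; viability read by BacTiter-Glo luminescence after 5 min.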
Numbers without * were called inactive; ? = inconclusive; nt = no result shown; [ ] = remark or other dose. Unless noted, calls follow the shape of the dose curve; as a rule, active = well fitted curve in the direction sought with a large enough effect; inconclusive = small, poorly fitted or top-dose-only effect, or another doubt; inactive = no such curve, though single readings can be large; an effect the other way counts as inactive or inconclusive. Potency is read from the fitted curve at half-maximal effect.

SMILES | LmPK inh | NS1 inh | Sm TGR inh | Tb PYK inh | SARS PLP yeast | RE007 growth inh
COc1cc(C2C(=O)N(C3CCCCCC3)CC(=O)N2CCC2=CCCCC2)ccc1OC(C)C (stereo not drawn) | nt | nt | 7% | -5% | nt | nt
CC(=O)N1N=C(c2c(-c3ccccc3)c3cc(C)ccc3[nH]c2=O)CC1c1ccco1 (stereo not drawn) | 3% | -10% | -26% | 4% | -6% | -3%
CC1(C)CC(=O)C(C=NCCN2CCN(C(=O)Cc3ccc(F)cc3)CC2)=C(O)C1 | 0% | 3% | ? | -2% | -7% | 4%
Cc1ccc(CCNC(=O)CS(=O)Cc2nc(-c3ccccc3C)oc2C)cc1 (stereo not drawn) | nt | nt | -23% | -1% | nt | nt
CCN(CC)C1=CC(=O)OC12CCCCC2 | -26% | 10% | 1.6µM* | -10% | 4% | -5%
Cc1ccc(C2=C(Cl)C(=O)C(c3ccc(C)cc3)=C(Cl)C2=O)cc1 | nt | -8% | nt | nt | nt | nt
Cc1c(N/C=C/C(=O)c2cccs2)c(=O)n(-c2ccccc2)n1C | -5% | -10% | 45µM* | -2% | 5% | 4%
O=C(NN1C(=O)/C(=C/C=C/c2ccco2)SC1=S)c1ccccc1O | 3% | -7% | 2.8µM* | -10% | -6% | ?
Cc1cc(C)n(-c2nc3ccccc3nc2Nc2cccc(C(F)(F)F)c2)n1 | nt | nt | 2% | 0% | nt | nt
C[C@@H]1CCN(C(=O)[C@H](CCCNC(=N)N)NS(=O)(=O)c2cccc3c2NC[C@H](C)C3)[C@@H](C(=O)O)C1 | nt | nt | nt | 1% | nt | nt
O=C(NC(=S)NNS(=O)(=O)c1ccccc1)c1cccnc1 | -1% | 3% | 8.9µM* | -27% | 4% | 1%
O=C(CSc1nnc(CNC(=O)c2c(F)cccc2Cl)o1)NCc1ccc(F)cc1 | -9% | -15% | -2% | 1% | -3% | 1%
COc1ccc(C2/C=C\CN(C(=O)C3CC3)CC(=O)N2Cc2ccc(F)cc2)cc1 (stereo not drawn) | -1% | ? | -2% | 9% | -3% | 1%
NS(=O)(=O)C[C-]1C=C[CH]([Sb-]([Cl])([Cl])([Cl])([Cl])[Cl])C=C1.c1ccncc1 (stereo not drawn) | nt | -3% | nt | nt | nt | nt
Cn1c(O)c(/C=N/NC(=O)c2ccncc2)c(=O)n(C)c1=S | 4% | 5% | 20µM* | 0% | -2% | -1%
c1cc2c(cc1C1=NNC(=NC3CC3)SC1)OCCO2 | 11µM* | nt | 4% | ? | -18% | ?
O=C(C1=C[C@@H]2[C@H]3C(=O)N(c4ccc(Cl)cc4)C(=O)[C@H]3[C@@H](C(=O)c3ccc(Cl)cc3)N2C=C1)c1ccccc1 | -3% | ? | 14µM* | -14% | -7% | 1%
CC(=NCc1ccco1)c1c(O)n(Cc2ccccc2)c(=O)[nH]c1=O | 4% | -8% | 35µM* | -2% | 2% | 2%
S=c1[nH]nc(-c2cccnc2)n1C1CCCCC1 | 8.9µM* | 12% | 4% | ? | -3% | 0%
CCN(c1ccccc1)S(=O)(=O)c1ccc(NC(=O)c2nc(S(C)(=O)=O)ncc2Cl)cc1 | -3% | -10% | 0.4µM* | 35% | 10% | 5%
CCOC(=O)C1(C)C=C(Nc2cccc(C(=O)O)c2)C(=O)N1c1ccccc1 (stereo not drawn) | nt | nt | -1% | -10% | nt | nt
O=C(CCOc1ccccc1)N(Cc1cccnc1)c1nc2c(F)cc(F)cc2s1 | nt | nt | 5.6µM* | 4% | nt | nt
Clc1cccc(CSc2ccc(-c3ccco3)nn2)c1 | -2% | nt | 7.1µM* | -11% | -1% | -25%
COC(=O)c1ccccc1S(=O)(=O)N1CCc2nc(COc3ccccc3)c3c(c2C1)CO[C@@H](C)C3 | -6%[11.5 µM] | nt | nt | nt | nt | nt
CCC1CN(C(=O)N2CCC(C(=O)NCc3cccc(C)c3)CC2)c2ccccc2O1 (stereo not drawn) | nt | nt | 5% | 1% | nt | nt
SMILES | LmPK inh | NS1 inh | Sm TGR inh | Tb PYK inh | SARS PLP yeast | RE007 growth inh
CCC1(Cc2ccc(N)cc2)CCC(=O)NC1=O (stereo not drawn) | nt | nt | nt | 0%[157 µM] | nt | nt
O=C(NN1CCOCC1)c1cc(-c2ccc(Br)s2)nc2ccccc12 | -7% | nt | 2% | 0% | 1% | -4%
CCOC(=O)[C@]1(C#N)[C@@H]2C=CC(C(C)=O)=CN2[C@@H](C(N)=O)[C@@H]1c1ccsc1 | 3% | 25% | 40µM* | -1% | 5% | 7%
Cc1cc(C)c2cc(CN(Cc3ccc4c(c3)OCO4)Cc3nnnn3Cc3ccco3)c(=O)[nH]c2c1 | 3% | ? | 40µM* | -11% | 0% | 5%
CCCCN(Cc1cccs1)S(=O)(=O)c1cc(-c2cc(C)no2)ccc1C | nt | nt | -3% | -9% | nt | nt
Cc1cc2nc3ccc(=[N+](C)C)cc-3sc2cc1N | 14µM* | 14% | ? | ? | -3% | ?
CC(C)c1cc(C(=O)NCc2ccccc2)no1 | nt | nt | 11% | -2% | nt | nt
CC(C)CNC(=O)c1noc2c1CCCC2 | -1% | ? | 0% | 2% | 0% | ?
O=C1CC=C2C3CC4N(CCC45c4cc(O)c(O)cc4N1C25)CC3=CCBr (stereo not drawn) | nt | nt | nt | 2.8µM* | nt | -5%
O=[n+]1c2c(n([O-])c3cc(Cl)ccc31)CCCC2 | -2% | 3% | -25% | -7% | 0% | -11%
Cc1ccc(OCCCC(=O)Nc2sc3c(c2C(N)=O)CCCC3)cc1 | nt | nt | -12% | -3% | nt | nt
CCCCCCCC/C=C\CCCCCCCC(=O)OC[C@@H](O)[C@H]1OC[C@H](O)[C@H]1O | nt | nt | nt | -8% | nt | nt
COc1ccc(C2=NN(C(N)=S)C(c3ccco3)C2)cc1 (stereo not drawn) | 11% | nt | 8.9µM* | -7% | ? | 24%
O=c1[nH]c2cc3c(cc2cc1CN(Cc1ccccc1)Cc1nnnn1Cc1ccco1)OCCO3 | 2% | -15% | 8.9µM* | -7% | 10% | -21%
Cc1ccc2c(c1)c1ncnc(N3CCOCC3)c1n2C | 7% | -42% | 6% | 5% | 6% | -12%
CCCSc1cc(NCCOC(=O)CCC)c([N+](=O)[O-])c2nonc12 | -1% | -22% | 2µM* | 22% | -103% | -9%
